According to PubChem BioAssay (EPA / NIEHS):
“And” between values parts separate entries of the source, which are not always exact repeats. Equal values may be shown once. Results filed as inconclusive are left out. A structure can be active in one record and inactive in another. The source made the active and inactive calls. Rule for the calls, unless noted: active = hit-call score of the fitted dose curve at least 0.9, where 1 is the maximum; inconclusive = response in the unintended direction; inactive = score below 0.9.

Key:
[1] = ATG_XTT_Cytotoxicity: Cytotoxicity Assessment in the Attagene TRANS-FACTORIAL HepG2 Assay (AID 2283584);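 for AC50: XTT signal for cell number as viability in transfected HepG2 cells; cells exposed to compound for 24 h before reading; active means loss of viability signal versus DMSO baseline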
Outline: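 HepG2 cells transiently transfected with GAL4-UAS multiple reporter units, dosed 24 h; cytotoxicity read by XTT as loss of signal versus DMSO baseline.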

[2] = TOX21_p53_BLA_p2_viability: Viability Assessment in the Tox21 HCT-116 p53 Agonism Beta-lactamase Assay, Phase 2 (AID 2283591);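 note: compound exposure lasted 16 h at 37 °C; actives lower the ATP signal meaning cytotoxicity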
Outline: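 HCT116 p53-bla cells, 4000/well, dosed after 5 h plating (217-fold dilution of DMSO stocks) and incubated 16 h at 37C. Viability taken as cellular ATP by CellTiter-Glo luminescence after 30 min RT; signal loss marks cytotoxicity.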

[3] = target: Cellular tumor antigen p53 (Homo sapiens) (UniProt P04637); assay: TOX21_p53_BLA_p2_ratio: Tox21 HCT-116 p53 Agonism Beta-lactamase Assay, Ratio, Phase 2 (AID 2283592)
Outline: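 HCT-116 cells with p53-responsive beta-lactamase reporter, 4000 cells/well, preincubated 5 h, then compound in DMSO (217-fold dilution) for 16 h at 37C. CCF4-AM substrate 2 h at room temperature; 460/530 nm emission ratio fitted upward versus DMSO.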

[4] = TOX21_p53_BLA_p3_viability: Viability Assessment in the Tox21 HCT-116 p53 Agonism Beta-lactamase Assay, Phase 3 (AID 2283593);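 note: cells exposed to compound for 16 h before reading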
Outline: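 HCT116 cells, 4000/well, dosed 5 h after plating by pin transfer (217-fold dilution from DMSO stock) and incubated 16 h at 37C, 5% CO2. Viability read as ATP luminescence with CellTiter-Glo after 30 min at room temperature.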

[5] = target: Cellular tumor antigen p53 (Homo sapiens) (UniProt P04637); assay: TOX21_p53_BLA_p3_ratio: Tox21 HCT-116 p53 Agonism Beta-lactamase Assay, Ratio, Phase 3 (AID 2283596)
Outline: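 HCT116 p53-bla cells (4000/well) given compound in DMSO (217-fold dilution) after 5 h, incubated 16 h at 37C. CCF4-AM substrate 2 h at room temperature; 460/530 nm emission ratio, gain fitted against DMSO.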

[6] = TOX21_p53_BLA_p4_viability: Viability Assessment in the Tox21 HCT-116 p53 Agonism Beta-lactamase Assay, Phase 4 (AID 2283597);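 note: hits lower the luminescence signal meaning cytotoxicity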
Outline: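 HCT-116 p53-bla cells, 4000/well, dosed after 5 h attachment and incubated 16 h at 37 °C, 5% CO2. Viability from CellTiter-Glo ATP luminescence after 30 min at room temperature, taken after the beta-lactamase read; loss of signal indicates cytotoxicity.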

[7] = target: Cellular tumor antigen p53 (Homo sapiens) (UniProt P04637); assay: TOX21_p53_BLA_p5_ratio: Tox21 HCT-116 p53 Agonism Beta-lactamase Assay, Ratio, Phase 5 (AID 2283599)
Outline: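 HCT-116 p53-bla cells (4000/well) plated 5 h, dosed with compound (217-fold DMSO dilution) for 16 h at 37 C; CCF4-AM substrate 2 h at room temperature. Activity is the 460/530 nm emission ratio (405 nm excitation), fitted in gain-of-signal direction versus DMSO.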

[8] = TOX21_p53_BLA_p5_viability: Viability Assessment in the Tox21 HCT-116 p53 Agonism Beta-lactamase Assay, Phase 5 (AID 2283600)
Outline: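 HCT-116 p53 beta-lactamase reporter cells, 4000/well, were exposed to compound (pin transfer, 217-fold dilution) for 16 hours at 37C. Cellular ATP was read by CellTiter-Glo luminescence after 30 min at room temperature.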

[9] = target: Cellular tumor antigen p53 (Homo sapiens) (UniProt P04637); assay: TOX21_p53_BLA_p4_ratio: Tox21 HCT-116 p53 Agonism Beta-lactamase Assay, Ratio, Phase 4 (AID 2283601)
Outline: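 HCT-116 p53 beta-lactamase reporter cells (4000/well) preincubated 5 h, then compound (217-fold dilution of DMSO stock) for 16 h at 37C. CCF4-AM substrate added 2 h at room temperature; 460/530 nm emission ratio fitted upward versus DMSO.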

[10] = tested on: Thyroperoxidase (TPO), gene 54314; assay: CCTE_Simmons_AUR_rTPO: CCTE's Amplex UltraRed Assay for Thyroperoxidase (TPO) Inhibition, Simmons Lab (AID 2283662);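 note: potency for loss of signal meaning inhibition of peroxidase activity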
Outline: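 Rat thyroid microsomal TPO + 25 uM AUR in 200 mM K phosphate; cpd 5 nM–87.5 uM [final], 8 conc, 0.5% DMSO; 300 uM H2O2 starts rxn; 37C dark 30 min; endpoint FI 544/590 nm; n=3.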

[11] = CCTE_Simmons_CellTiterGLO_HEK293T: Viability Assessment in CCTE's Assays for Thyroperoxidase (TPO) Inhibition, Simmons Lab (AID 2283665)
Outline: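 HEK293T cells in DMEM with 1% FBS were dosed with 8 concentrations (5 nM–87.5 uM final, 0.5% DMSO) for 24 hr at 37C; ATP content was read by CellTiter-Glo luminescence, loss-of-signal versus DMSO, three biological replicates.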

[12] = target: Luciferin 4-monooxygenase (Photinus pyralis) (UniProt P08659); assay: CCTE_Simmons_QuantiLum_inhib_2: CCTE's Firefly Luciferase Inhibition Assay, Simmons Lab (AID 2283767)
Outline: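 Recombinant firefly luciferase (5 ng/well, 200 mM potassium phosphate with 1 mg/ml BSA) was exposed to 8 concentrations from 5 nM to 87.5 uM (final, 0.5% DMSO) for 30 min at 37C in the dark. Loss of luminescence versus DMSO was read after injecting D-luciferin/ATP-analogue reagent.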

[13] = ACEA_AR_agonist_AUC_viability: ACEA Biosciences xCELLigence Real-Time Cell Analysis on Androgen Receptor Agonism for Viability (AID 2283775);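 for AC50: viability read 80 hours after compound addition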
Outline: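 Read-out is area under the impedance curve at 80 h post-dose in 22Rv1 cells, with DMSO as baseline and signal loss taken as reduced viability. Compounds ran in duplicate from 100 uM final.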

[14] = CCTE_Padilla_ZF_144hpf_TERATOSCORE: (Legacy) CCTE's 144 Hour Post-fertilization zebrafish Assay Teratoscore, Padilla Lab (AID 2283679; active = hit-call score of the fitted dose curve at least 0.9, where 1 is the maximum; inactive = score below 0.9;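 note: zebrafish embryos with chorions exposed by immersion from 6-8 hpf to 5 dpf with daily renewal; teratogenicity score from eye scoring of death hatching and malformations at 144 hpf; higher score means more developmental defects relative to DMSO baseline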)
Outline: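 Larvae scored by eye at 144 hpf for death, hatching and malformations after a day in clean Hanks'. Before that, daily-renewed exposure at 80 uM (0.4% DMSO, 26C) from roughly 6-8 hpf through 5 dpf, 4 embryos per chemical.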

Measured: AC50

Cellular tumor antigen p53 (Homo sapiens), sequence (P04637 whole entry, looked up): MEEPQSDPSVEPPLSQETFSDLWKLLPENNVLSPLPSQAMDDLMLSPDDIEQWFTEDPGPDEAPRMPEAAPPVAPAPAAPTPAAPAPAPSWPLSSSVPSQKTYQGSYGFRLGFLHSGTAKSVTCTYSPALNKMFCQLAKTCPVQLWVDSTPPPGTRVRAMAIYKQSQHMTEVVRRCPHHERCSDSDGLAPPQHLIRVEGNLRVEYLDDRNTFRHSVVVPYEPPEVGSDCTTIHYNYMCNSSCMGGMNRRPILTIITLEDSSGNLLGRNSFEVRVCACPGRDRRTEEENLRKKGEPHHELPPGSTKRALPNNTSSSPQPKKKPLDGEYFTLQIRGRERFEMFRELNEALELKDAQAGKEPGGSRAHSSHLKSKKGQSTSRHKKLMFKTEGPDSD
Luciferin 4-monooxygenase (Photinus pyralis), sequence (P08659 whole entry, looked up): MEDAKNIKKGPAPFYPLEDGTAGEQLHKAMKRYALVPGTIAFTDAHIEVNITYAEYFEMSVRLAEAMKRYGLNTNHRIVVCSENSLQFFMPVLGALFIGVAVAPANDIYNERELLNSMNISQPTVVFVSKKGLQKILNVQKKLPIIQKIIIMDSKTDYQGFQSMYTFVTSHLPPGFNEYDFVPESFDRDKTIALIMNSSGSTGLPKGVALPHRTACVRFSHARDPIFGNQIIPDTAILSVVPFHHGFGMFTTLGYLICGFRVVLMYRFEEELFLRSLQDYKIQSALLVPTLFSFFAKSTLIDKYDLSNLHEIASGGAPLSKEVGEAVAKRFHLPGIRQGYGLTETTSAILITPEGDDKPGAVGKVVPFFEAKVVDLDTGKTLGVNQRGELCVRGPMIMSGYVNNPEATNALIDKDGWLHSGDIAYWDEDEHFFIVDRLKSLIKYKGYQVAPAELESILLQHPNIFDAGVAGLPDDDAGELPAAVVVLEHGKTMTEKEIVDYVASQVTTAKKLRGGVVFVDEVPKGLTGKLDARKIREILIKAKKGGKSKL

Cc1ccc(C2OC[C@@H]3OC(c4ccc(C)cc4)O[C@H]([C@H](O)CO)[C@@H]3O2)cc1 (stereo not given in full)
inactive: [1]

CCCCCCCCc1ccc(Nc2ccc(CCCCCCCC)cc2)cc1
inactive: [1]

CN(C)c1ccc(C(=N)c2ccc(N(C)C)cc2)cc1
inactive: [1] | [2] | [4] | [6] | [8] | [11] | [12]
active: [3] 896 nM and 2.2 µM | [5] 13.2 µM and 6.84 µM | [7] 2.63 µM and 2.56 µM | [9] 936 nM and 1.49 µM | [10] 31.6 µM | [13] 3.18 µM

CC(C)C1=CC2=CC[C@@H]3[C@](C)(CCC[C@@]3(C)C(=O)O)[C@H]2CC1
active: [2] 58.9 µM
inactive: [1] | [3] | [4] | [5] | [6] | [7] | [8]

CC(C)(c1cc(Br)c(OCCO)c(Br)c1)c1cc(Br)c(OCCO)c(Br)c1
active: [1] 23.3 µM | [2] 37.3 µM | [3] 10.8 µM | [4] 55 µM | [5] 19.9 µM | [6] 53.1 µM | [8] 60.1 µM

COc1cc(NC(=O)CC(C)=O)c(OC)cc1Cl
active: [2] 18.8 µM | [6] 31 µM
inactive: [1] | [2] | [3] | [4] | [5] | [6] | [7] | [8]

CCOc1nc(F)cc2nc(S(=O)(=O)Nc3c(Cl)cccc3C(=O)OC)nn12
inactive: [1]

O=C(O)c1ccccc1Nc1cccc(C(F)(F)F)c1
inactive: [1] | [2] | [3] | [5] | [8] | [9]
active: [3] 19.9 µM | [6] 22.7 µM and 23 µM | [9] 39.5 µM

Clc1nc2ccccc2s1
inactive: [1]

CC(C)c1ccc2c(C(C)C)cc(C(C)C)c(S(=O)(=O)O)c2c1
active: [6] 89.7 µM
inactive: [1] | [2] | [3] | [4] | [5] | [7] | [8] | [9] | [13]

[Cl][In]([Cl])[Cl]
inactive: [1] | [2] | [3] | [4] | [5] | [6] | [7] | [8]

O=C1c2cccc(O)c2C(=O)c2c(O)cc(CO)cc21
inactive: [1] | [2] | [4] | [5] | [6] | [8] | [9]
active: [3] 31.7 µM | [7] 33.3 µM

CCCCCCCC/C=C\CCCCCCCC(=O)O
inactive: [1] | [2] | [3] | [4] | [5] | [6] | [7] | [8] | [9] | [13]

CCOC(=O)N1CCC(=C2c3ccc(Cl)cc3CCc3cccnc32)CC1
active: [1] 47.5 µM | [2] 69.7 µM and 36.8 µM | [3] 36.5 µM and 12.9 µM | [4] 79.9 µM | [5] 43.3 µM and 22.4 µM | [7] 49.6 µM | [8] 75.4 µM
inactive: [4] | [6] | [7] | [8] | [9]

[Cl][Bi]([Cl])([c]1ccccc1)([c]1ccccc1)[c]1ccccc1
active: [1] 7.84 µM | [2] 13.9 µM | [3] 18.4 µM | [4] 71.4 µM | [5] 76.2 µM | [6] 11.2 µM | [7] 67.7 µM | [8] 58.1 µM

OC1CCCCCCCCCCC1
inactive: [1] | [2] | [3] | [4] | [5] | [6] | [7] | [8] | [9] | [13]

S=C(NC1CCCCC1)NC1CCCCC1
inactive: [1]

CO[Si](CCC1CCC2OC2C1)(OC)OC (stereo not given)
inactive: [1]

O=c1cc[nH]c(=S)[nH]1
inactive: [1] | [2] | [3] | [4] | [5] | [6] | [7] | [8] | [9]

O=S(=O)(O)c1cc(S(=O)(=O)O)c2ccc3c(S(=O)(=O)O)cc(S(=O)(=O)O)c4ccc1c2c43
inactive: [1]

CCCCCCCCCCCCCCCC[n+]1ccccc1
active: [1] 26.6 µM

CCCCNc1ccc(NCCCC)c2c1C(=O)c1ccccc1C2=O
inactive: [1]

COCc1c(C(C)C)nc(C(C)C)c(/C=C/[C@@H](O)C[C@@H](O)CC(=O)O)c1-c1ccc(F)cc1
inactive: [1] | [2] | [3] | [4] | [5] | [6] | [7] | [8] | [9]
active: [14] 78.1 nM and 159 nM

CCC(CO)CO
inactive: [1] | [2] | [3] | [4] | [5] | [6] | [7] | [9]

CC/C=C\CCOC(=O)CCCCC
inactive: [1] | [2] | [3] | [4] | [5]

CC1OC1C1CCC2(C)OC2C1 (stereo not given)
inactive: [1] | [2] | [3] | [4] | [5] | [6] | [7] | [9]

Cc1cccc(N(C)C(=S)Oc2ccc3ccccc3c2)c1
inactive: [1] | [2] | [3] | [4] | [5] | [6] | [7] | [8] | [9]

CCCCCCCCCCCCCCCC[N+](C)(C)CC
active: [2] 37.2 µM | [3] 63.3 µM | [4] 65.4 µM and 35.3 µM | [5] 44.5 µM and 30.8 µM | [6] 73.7 µM and 30.9 µM | [7] 71.2 µM and 24.6 µM | [8] 74.8 µM and 18.2 µM | [9] 70.4 µM
inactive: [1] | [3]

CCCCCCCCCCc1ccccc1
inactive: [1]

C#CC1(O)CC[C@H]2[C@@H]3CCC4=CCCC[C@@H]4[C@H]3CC[C@@]21C (stereo not given in full)
active: [1] 42.3 µM | [2] 57.2 µM | [4] 83.3 µM | [5] 86.1 µM | [6] 55.7 µM | [7] 86.1 µM | [8] 46.1 µM
inactive: [2] | [4] | [8]

CCOC(=O)[C@H](C)O
inactive: [1]

COC(=O)c1ccccc1OC
inactive: [1]
